Screens from PubChem.
BoNT F protease: inhibitors of Botulinum neurotoxin F light chain protease; Multiplex microsphere protease cleavage assay, flow cytometry; actives 0.22% (n = 360,000); inhibition, % at 10 µM; in the data active means inhibition above about 35%, passing the limit was not always enough; inconclusive means no clear call, values can overlap the other calls; further: plate controls were buffer without enzyme for full effect and enzyme alone for no effect
Anthrax LF prot: blocks Bacillus anthracis lethal factor protease; P15917; multiplex microsphere protease cleavage assay, LF; AID 588501; actives 0.12% (n = 360,000); inhibition, % at 10 µM; further: plate controls were buffer without enzyme for full effect and enzyme alone for no effect
VHR inh abs: inhibitors of human VHR1 phosphatase (DUSP3). P51452. recombinant VHR phosphatase, pNPP absorbance. inhibition, % at 13.3 µM. actives 0.52% (n = 290,000); in the data active means inhibition above about 50%
Target sequence (P51452 whole entry, looked up): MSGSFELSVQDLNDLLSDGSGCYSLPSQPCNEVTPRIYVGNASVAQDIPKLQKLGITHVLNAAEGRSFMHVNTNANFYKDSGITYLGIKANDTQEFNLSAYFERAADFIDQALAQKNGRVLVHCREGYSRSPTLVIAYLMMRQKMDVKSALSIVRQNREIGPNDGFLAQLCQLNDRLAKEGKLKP
Autofluor counter: compound fluorescence in toxin protease inhibitor counterscreen; compound autofluorescence counterscreen, microsphere flow cytometry; stronger effect = higher value; fluorescence intensity (test concentration not listed); actives 3.1% (n = 360,000); AID 624483; in the data active means fluorescence intensity above about 16000; inconclusive means no clear call, values can overlap the other calls
BoNT A protease: inhibitors of Botulinum neurotoxin A light chain protease | inhibition, % at 10 µM | actives 0.17% (n = 360,000) | multiplex microsphere protease substrate cleavage, flow cytometry | AID 588499; further: plate controls were buffer without enzyme for full effect and enzyme alone for no effect
3CLpro inhibitor: SARS-CoV 3CLpro protease inhibition; recombinant SARS-CoV 3CLpro, quenched FRET peptide cleavage; actives 0.14% (n = 290,000); P0C6X7; inhibition, % at 6 µM; in the data active means inhibition above about 12%
Numbers without * were called inactive; u = inconclusive; x = no result shown. Only some compounds are listed: those with a hit (about 3.9% of all), similar ones and a draw of the others. Unless noted, no stated cut-off is given here; in the data, active means inhibition above about 30%; inconclusive means no clear call, values can overlap the other calls; inactive means below that.

SMILES | BoNT F protease | Anthrax LF prot | VHR inh abs | Autofluor counter | BoNT A protease | 3CLpro inhibitor
CCc1ccc(NC(=O)c2cccnc2)cc1 | -5.0 | -2.3 | 15.5 | 21122* | u | -3.5
Cc1cc(C)n2nc(C)c(-c3ccc(Cl)cc3)c2n1 | -21.5 | -20.8 | 14.9 | 3937 | -1.7 | 3.1
COc1ccccc1-c1nc(C#N)c(N2CCN(c3cccc(Cl)c3)CC2)o1 | -7.1 | -6.4 | 37.9 | 25154* | -5.1 | 0.5
NS(=O)(=O)c1ccc(CCNC(=O)c2cc([N+](=O)[O-])ccc2N2CCCCC2)cc1 | -11.6 | -16.2 | 13.8 | 3440 | -1.0 | -3.7
Cn1c(-c2ccc3c(c2)OCO3)cnc1N | -9.2 | -3.5 | 16.8 | 19330* | 1.7 | 7.3
Cc1cc(NC(=O)CN2CCN(c3ccccc3O)CC2)no1 | -4.8 | -3.0 | -6.0 | 17083* | -2.1 | -0.9
COc1ccc(O)c(/C=N/NC(=O)CCC(=O)Nc2ccc(F)cc2)c1 | -7.4 | 5.1 | 17.0 | 3360 | -2.6 | 5.5
COCCNC(=O)CSc1nc2nc(C)cc(C)n2n1 | 3.7 | -1.1 | 22.4 | 22346* | 1.7 | 0.9
CC(=O)Nc1cc(-c2nn(C)c(=O)c3ccccc23)ccc1N1CCCCC1 | 3.2 | -2.2 | 22.8 | 16582* | -0.2 | 3.1
Cc1cc(C)n(C2CCCCC2OC(=O)CCc2ccccc2)n1 (stereo not drawn) | u | 32.8* | 24.5 | 3606 | u | 2.8
CCOC(=O)c1sc(N(Cc2ccccc2)C(=O)CCl)nc1C | 5.4 | -9.7 | -28.8 | 4676 | -0.4 | 5.9
CCC(=O)NC1(C(F)(F)F)C(=O)Nc2c1c(=O)n(C)c(=O)n2C (stereo not drawn) | 0.0 | -1.8 | -0.2 | 23514* | 0.4 | -0.4
C=CCN1C(=O)/C(=C2/Sc3ccccc3N2CCCS(=O)(=O)O)SC1=S | -33.9 | 1.6 | 50.5* | 4172 | -1.9 | 0.8
CC(Oc1ccc2c(-c3ccccc3)cc(=O)oc2c1)C(=O)NCCCn1ccnc1 (stereo not drawn) | -9.6 | -7.8 | 0.3 | 5369 | -0.4 | -0.7
CCc1ccc(S(=O)(=O)NCC2(N3CCOCC3)CCCCC2)cc1 | 0.1 | -0.6 | x | 5570 | -0.9 | x
N#Cc1cccc(C=C(C(=O)c2ccccc2)c2ccccc2)c1 | -20.8 | -12.9 | x | 4856 | -0.6 | x
Cc1ccc2nc(C3CCN(C(=O)c4ccco4)CC3)[nH]c2c1 | -1.0 | -1.7 | 17.7 | 23117* | 0.1 | -4.8
Cc1ccc(OCC(O)CN2CCN(CC(O)COc3ccc(C)cc3)CC2)cc1 (stereo not drawn) | -5.3 | -0.3 | 23.2 | 17745* | -2.8 | 5.0
CC(C(=O)N(C)Cc1cccc(F)c1)N1CCN(S(=O)(=O)c2ccc3c(c2)OCCCO3)CC1 (stereo not drawn) | 4.0 | -2.9 | x | 4794 | -3.9 | x
Cc1cccc(Cn2cnc3c(nnn3Cc3ccc(F)cc3)c2=O)c1 | -6.8 | 1.1 | 40.7 | 11375 | 0.9 | -0.8
O=C(c1sc2ccccc2c1Cl)N1CCN(c2ccccn2)CC1 | 11.1 | 1.1 | 14.9 | 5573 | 1.5 | 2.3
NC(=O)c1sc2nc3c(c(-c4ccco4)c2c1N)CCCC3 | 4.1 | -0.8 | 11.2 | 4464 | -0.3 | -1.7
CCn1c(C(=O)O)c(CC(=O)Nc2ccc(Br)cc2C)c2ccccc21 | -9.4 | -6.9 | 57.3* | 3857 | 1.2 | 4.7
CCCn1c(SCC(=O)N2CCN(c3ccc(OC)cc3)CC2)nc2c1c(=O)n(C)c(=O)n2C | -1.3 | -1.7 | 17.3 | 19577* | -0.1 | -0.4
O=S(=O)(NCc1cn2ccccc2n1)c1ccccc1F | -13.2 | -5.1 | 8.7 | 5639 | -0.3 | -1.7
SMILES | BoNT F protease | Anthrax LF prot | VHR inh abs | Autofluor counter | BoNT A protease | 3CLpro inhibitor
CC(=O)Nc1nc(C)c(CCC2OCCO2)c(=O)[nH]1 | 16.7 | -2.5 | -5.1 | 3662 | -3.2 | -1.3
O=C(NCc1ccncc1)c1cccc(S(=O)(=O)Nc2ccc(F)cc2)c1 | 18.1 | 7.3 | x | 4373 | 3.7 | x
Cc1cc2cc(CNC(=O)c3cc4ccccc4o3)ccc2n1C | x | x | 25.0 | x | x | 0.9
O=C(Nc1cccc(S(=O)(=O)NC2=NCCC2)c1)c1cc(-c2ccco2)nc2ccccc12 | -3.0 | -1.9 | 51.7* | 4168 | -0.2 | 0.4
Cc1ccc(NC(=O)CSc2nnc(-c3ccc(S(=O)(=O)N4CCCC4)cc3)o2)cc1C | 1.9 | -0.3 | 8.6 | 21954* | 2.0 | 5.2
CC(C)c1ccccc1NC(=O)COC(=O)CCN1C(=O)/C(=C\C=C\c2ccccc2)SC1=S | 5.5 | 17.9 | 1.3 | 2544 | 39.6* | 1.8
CCCCn1c(O)c(C(CC)=Nc2ccc(C(=O)O)cc2)c(=O)[nH]c1=O | -8.2 | -9.4 | 8.8 | 8172 | -0.5 | 4.1
COCCn1c(SCC(=O)NC(C)c2ccc(F)cc2)nc2ccccc21 (stereo not drawn) | 19.3 | 6.7 | 16.3 | 3048 | 3.1 | -7.1
Cc1cccc(C(=O)Nc2cc(S(=O)(=O)N3CCOCC3)ccc2N2CCCC2)c1 | 4.3 | -5.9 | x | 5901 | -2.3 | x
N/C(=N\OC(=O)c1ccccc1Cl)c1ccccc1 | -0.2 | -2.4 | 26.1 | 22870* | u | 0.3
CC(=O)Nc1ccc(S(=O)(=O)Nc2ccc(S(=O)(=O)Nc3nc(C)cc(C)n3)cc2)cc1 | -3.9 | -0.3 | 8.0 | 3056 | 3.5 | 0.2
Cc1cc(OCC(=O)Nc2cc(C(C)(C)C)on2)ccc1[N+](=O)[O-] | -0.3 | 1.4 | 10.1 | 6579 | -3.0 | 0.3
Cn1cc(Br)c(C(=O)NC2C3CC4CC(C3)CC2C4)n1 (stereo not drawn) | -3.2 | -0.7 | 13.2 | 20443* | u | -0.2
O=C(NCc1ccccn1)Nc1cccc(Cl)c1 | -17.8 | 2.2 | 35.6 | 10773 | -0.9 | 3.0
CCOC(=O)CNC(=O)C1(NC(=O)CNC(=O)OCc2ccccc2)CCCC1 | -14.1 | -6.3 | x | 4051 | -0.5 | x
CC(=O)Nc1ccc(S(=O)(=O)c2c(N)n(CCN3CCOCC3)c3nc4ccccc4nc23)cc1 | 4.2 | 2.5 | 23.2 | 3539 | 1.7 | 0.1
CCC1Oc2ccc(C)cc2N(CC(=O)NCCCN2CCCCC2CC)C1=O (stereo not drawn) | -6.3 | -3.6 | -4.9 | 24712* | -4.2 | 6.7
COc1ccc(CN2CCC(C(=O)N3CCN(c4ccccc4F)CC3)CC2)cc1OC | -2.8 | 4.7 | 13.2 | 9424 | -0.5 | -5.4
O=C(Nc1cccc(Cl)c1Cl)C1CCN(c2ncccn2)CC1 | -12.4 | -0.8 | 13.3 | 22389* | -8.9 | 0.3
CC1(C)C(=O)OC(c2cccs2)C(C)(C)C1=O (stereo not drawn) | -0.4 | -5.2 | 4.6 | 19729* | -0.1 | 1.1
O=C(N/N=C/c1ccco1)/C(=C/c1cccc([N+](=O)[O-])c1)NC(=O)c1ccccc1 | 2.2 | -0.6 | 4.9 | 22258* | -0.1 | 2.6
COCCn1c(COc2ccccc2)nnc1SCC(N)=O | -2.9 | -5.2 | -8.3 | 21005* | u | -2.6
CCC(=O)Nc1cc(-c2nn(C)c(=O)c3ccccc23)ccc1OC | 2.8 | 0.2 | 22.7 | 21426* | 2.7 | 0.6
O=C(NNC(=O)C1CCC1)c1ccc(F)cc1 | 5.5 | -3.5 | x | 3845 | -0.1 | x
